# In PubChem BioAssay (NCI):
# Compounds without any hit were thinned out: in the full panel of roughly 83,000, 20% have a hit.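 Negative percent growth values reflect cell death: -40 means 40% of the cells present at the start died, and -100 means all died.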 A number with no mark means an inactive call. The source made the active and inactive calls. Rule for the calls: active = growth percent below 10; inactive = the rest.
# How the values were obtained:
# Experiment in all cases: NCI-60 one-dose screen, 48 h (100 = growth as untreated, 0 = no growth, -100 = all killed)
# Conditions in all cases: 10 µM unless noted
# NCI-H23 lung = test system: NCI-H23 lung
# NCI-H226 lung = test system: NCI-H226 lung
# NCI-H322M lung = test system: NCI-H322M lung
# HOP-62 NSCLC = test system: HOP-62 NSCLC
# NCI-H460 lung = test system: NCI-H460 lung
# HOP-92 NSCLC = test system: HOP-92 NSCLC
# NCI-H522 lung = test system: NCI-H522 lung
# A549/ATCC NSCLC = test system: A549/ATCC NSCLC
# 786-0 renal = test system: 786-0 renal
# COLO 205 colon = test system: COLO 205 colon
# DU-145 prostate = test system: DU-145 prostate
# MALME-3M melanoma = test system: MALME-3M melanoma
# MDA-MB-231 breast = test system: MDA-MB-231 breast
# RXF 393 renal = test system: RXF 393 renal
# SF-268 CNS = test system: SF-268 CNS
# SF-295 CNS = test system: SF-295 CNS
# SF-539 CNS = test system: SF-539 CNS
# UACC-257 melanoma = test system: UACC-257 melanoma
# M14 melanoma = test system: M14 melanoma
# K-562 leukemia = test system: K-562 leukemia
Structure (SMILES),growth (NCI-H23 lung),growth (NCI-H226 lung),growth (NCI-H322M lung),growth (HOP-62 NSCLC),growth (NCI-H460 lung),growth (HOP-92 NSCLC),growth (NCI-H522 lung),growth (A549/ATCC NSCLC),growth (786-0 renal),growth (COLO 205 colon),growth (DU-145 prostate),growth (MALME-3M melanoma),growth (MDA-MB-231 breast),growth (RXF 393 renal),growth (SF-268 CNS),growth (SF-295 CNS),growth (SF-539 CNS),growth (UACC-257 melanoma),growth (M14 melanoma),growth (K-562 leukemia) [%]
COc1ccc(N(CC(=O)NCCC[Te]c2ccccc2)C(=O)CCSC2=C(C)C(=O)c3ccccc3C2=O)cc1,-49.3% (active),-54.8% (active),2.85% (active),-46.4% (active),-73.5% (active),-49.8% (active),-41.2% (active),-52.4% (active),-22.1% (active),-97.9% (active),-10.1% (active),-11.7% (active),-61.6% (active),-26.5% (active),3.17% (active),-50.1% (active),-62.6% (active),0.434% (active),-38.3% (active),–
O=C(N/N=C\c1ccc(N(CCCl)CCCl)cc1)c1cccc([N+](=O)[O-])c1,87.7%,46.6%,121%,-2.12% (active),69.1%,92.4%,107%,90.4%,96.7%,102%,85.9%,100%,89.2%,98.5%,76.7%,88.4%,81%,92.7%,110%,–
N#CC1C(C#N)C2CCC1C1C2N1c1ccccc1 (stereo unspecified),117%,101%,92.3%,97.4%,108%,74.5%,108%,126%,107%,103%,118%,85.7%,110%,103%,104%,103%,104%,117%,101%,–
Cc1sc2c(c1C)C(c1ccc(Cl)cc1)=N[C@@H](CC(=O)OC(C)(C)C)c1nnc(C)n1-2,28.5%,71.8%,37.3%,36.8%,39.9%,21.2%,2.71% (active),37.9%,46%,19.3%,57%,57%,42.8%,–,51%,37.6%,37.5%,58.1%,43%,–
COC(=O)[C@@H](NC(=O)c1cn(CCC2CCCCC2)c2ccccc12)C(C)(C)C,76.4%,58.6%,83.7%,61.8%,79.3%,63.4%,63.7%,64.8%,73.5%,96.4%,81.7%,106%,70.1%,83.9%,68.5%,60.2%,88.1%,73%,59.4%,–
CCOC(=O)N1CC1,107%,104%,105%,99.8%,107%,53%,92.4%,99.9%,102%,91.3%,110%,108%,99.2%,106%,98.6%,97.8%,103%,101%,96.5%,–
COc1cccc2c1c(C(=O)C(=O)Nc1ccn[nH]1)cn2Cc1ccc(F)cc1,96.4%,76.4%,97.8%,103%,77.6%,87%,96.8%,86.3%,92.4%,103%,104%,112%,109%,99.8%,100%,143%,99.5%,104%,101%,–
N#CC1(C#N)C(c2ccc(N(CCCl)CCCl)cc2)OC23CCCCC2C1(C#N)C(=N)O3 (stereo unspecified),61.5%,9.15% (active),94.2%,89.2%,30.1%,88.5%,80.2%,97.3%,88.6%,104%,56.4%,96.9%,95.3%,73.9%,69.6%,108%,85%,87.9%,93.9%,–
COc1cc([N+](=O)[O-])c2nc(C)ccc2c1[N+](=O)[O-],105%,104%,139%,132%,115%,96.3%,87.2%,107%,105%,77.6%,84.9%,88%,94.4%,88.2%,98%,132%,118%,101%,92.5%,–
Cc1cc(N(CCCl)CCCl)ccc1C=Nc1cccnc1,56.6%,-45.2% (active),108%,60.4%,26.5%,44.8%,87.3%,67.9%,63%,76.7%,–,62%,98.4%,59.7%,80.4%,36.7%,53.5%,61.8%,79.5%,63.1
CC1(C)N=C(N)N=C(N)N1c1ccc(CCC(=O)Nc2ccc(S(=O)(=O)F)cc2)c(Cl)c1,29.9%,46.6%,57.9%,19.9%,6.19% (active),33.7%,-0.414% (active),-5.32% (active),20.6%,45.3%,40.2%,83.1%,51.7%,–,28.1%,30%,11.9%,–,23.4%,–
